The text below walks through data of PubChem BioAssay (NCATS).

The target of test [1] is Cellular tumor antigen p53 (Homo sapiens) (UniProt P04637). Kind of test: Primary qHTS for small molecule compounds that upregulate eGFP-tagged delta133p53alpha (in N-terminal) cells. (AID 2060322).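 For activation: series mostly up to about 56 µM; 0% = DMSO vehicle and 100% = reference activator.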 Note: nearly all actives have a fitted effect of over 75% in size. Note: potency is the fitted concentration of half-maximal effect. As to conditions: NCI-H358 eGFP-delta133p53alpha fluorescence, 24 h; activation: hits give high values. Put shortly: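 NCI-H358 cells pre-induced 24 h with 10 ng/ml doxycycline to express N-terminal eGFP-delta133p53alpha, then dosed 24 h at 37C without doxycycline; fixed, Hoechst-stained, GFP intensity by laser scanning cytometry, normalized to DMSO (0%) and 57.5 uM 5-azacytidine (100%).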
(In general: qHTS replaces the single test concentration by a dilution series.)

The target of test [2] is Aldehyde dehydrogenase, mitochondrial (Homo sapiens) (UniProt P05091). In words: qHTS for Inhibitors of the Aldehyde Dehydrogenase Family (ALDH2) Primary screen (AID 2061308).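 Note: plate controls were vehicle for no effect and reference inhibitor for full effect; nearly all actives have a fitted effect of over 55% in size.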
Test [3] addresses Retinaldehyde dehydrogenase 3 (Homo sapiens) (UniProt P47895). Kind of test: qHTS for Inhibitors of the Aldehyde Dehydrogenase Family (ALDH1A3) Validation screen (AID 2061312). Note: % is set by controls: 0 for no effect and ±100 for the full control effect; nearly all actives have a fitted effect of over 45% in size.
For test [4] the target is unchanged. In words: qHTS for Inhibitors of the Aldehyde Dehydrogenase Family (ALDH1A3) Primary screen (AID 2061315).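 Note: plate controls were DMSO vehicle for no effect and reference inhibitor for full effect.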

Where “and” joins values, the source holds several entries; their conditions need not be identical. Equal entries are not always repeated. Results filed as inconclusive are left out. Unmarked numbers belong to inactive results. Calls of active or inactive are those of the source. Calls come from the whole dose curve; as a rule, active = well fitted curve in the direction sought with a large enough effect; inconclusive = small, poorly fitted or top-dose-only effect, or another doubt; inactive = no such curve, though single readings can be large; an effect the other way counts as inactive or inconclusive.

Chain of Cellular tumor antigen p53 (Homo sapiens) (P04637 whole entry, looked up): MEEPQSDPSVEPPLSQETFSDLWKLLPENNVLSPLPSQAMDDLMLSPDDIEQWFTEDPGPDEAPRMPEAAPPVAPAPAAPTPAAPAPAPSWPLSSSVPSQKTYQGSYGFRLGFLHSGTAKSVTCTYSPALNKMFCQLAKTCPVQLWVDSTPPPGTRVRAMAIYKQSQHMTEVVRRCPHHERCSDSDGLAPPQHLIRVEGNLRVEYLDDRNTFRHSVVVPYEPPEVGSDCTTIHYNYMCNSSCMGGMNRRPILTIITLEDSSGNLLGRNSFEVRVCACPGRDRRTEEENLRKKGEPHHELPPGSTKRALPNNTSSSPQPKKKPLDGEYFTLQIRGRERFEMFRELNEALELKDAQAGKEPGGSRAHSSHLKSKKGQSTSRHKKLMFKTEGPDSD

Regarding `O=C(Nc1cccnn1)N1CCN(c2nccc(-c3ccc(F)c(F)c3)n2)CC1`, the activation in test [1] was 0.477%. Also, the Potency entry in test [2], in test [3] and in test [4] was “inactive” each time.
As for `CC(C)c1ccc(-c2cc(=O)c3ccccc3o2)cc1`, in test [1], the activation is -14.8%. In addition, the Potency entry in test [2], in test [3] and in test [4] was “inactive” each time.
As to `CCCC(=O)C1CCN(c2ncnc3c2CN(C(=O)c2ccc(-c4ccccc4)cc2)CC3)CC1`, in test [1], the activation was -12.4%. Further, the Potency entry in test [2], in test [3] and in test [4] was “inactive” each time.
For `NC(=O)c1cccc2cn(-c3ccc(C4CCCNC4)cc3)nc12` (stereo not given), the activation in test [1] is 26.7%. In addition, the Potency result in test [2], in test [3] and in test [4] was “inactive” in each case.
In the case of `O=C(c1cc(Cc2n[nH]c(=O)c3ccccc23)ccc1F)N1CCCNCC1`, the activation in test [1] is -4.3%. Also, the Potency result in test [2], in test [3] and in test [4] was “inactive” each time.
Regarding `CCOc1c2c(c(OCC)c3ccccc13)C(=O)N(c1ccc(CC(=O)NS(=O)(=O)c3ccccc3)cc1)C2`, the activation in test [1] was -25.3%. Moreover, the Potency entry in test [2], in test [3] and in test [4] was “inactive” each time.
`CC(=O)c1ccc2c(c1)[C@H](NC(=O)c1ccc(F)c(Cl)c1)[C@H](O)C(C)(C)O2`: the activation in test [1] was 7.16%. In addition, the Potency entry in test [2], in test [3] and in test [4] was “inactive” each time.
Turning to `CN1CCN(c2nc(-c3ccc(C(=O)NC4(C(=O)NCC#N)CCCCC4)cc3)cs2)CC1`, the activation in test [1] is -19.1%. Also, the Potency result in test [2], in test [3] and in test [4] was “inactive” in each case.
As to `O=C(NCC1(N2CCN(c3ccccc3)CC2)CCOCC1)c1cccnc1Sc1ccccc1`, in test [1], the activation is -3.34%. Moreover, the Potency result in test [2], in test [3] and in test [4] was “inactive” each time.
`CN(CC(=O)N(Cc1ccc(C2CCCCC2)cc1)c1ccc(C(=O)O)cc1)S(=O)(=O)c1c(F)c(F)c(F)c(F)c1F`: in test [1], the Potency is 6.75 µM (active). In addition, the Potency result in test [2], in test [3] and in test [4] was “inactive” each time.
For `CCOc1ccc(C(Nc2ccccn2)c2ccc3ccc(C)nc3c2O)cc1C` (stereo not given), in test [1], the activation was 19.6%. The Potency entry in test [2], in test [3] and in test [4] was “inactive” throughout.
With `CNCCCC1(c2ccccc2)OC(C)(C)c2ccccc21` (stereo not given), the activation in test [1] was -11.9%. Moreover, the Potency entry in test [2], in test [3] and in test [4] was “inactive” in each case.
Consider `O=C1C(Cc2ccc(O)cc2)N2C(=O)CCN(C(=O)NCc3ccccc3)C2CN1Cc1cccc2ccccc12` (stereo not given), for which the activation in test [1] was 19.6%. In addition, the Potency result in test [2], in test [3] and in test [4] was “inactive” each time.
On to `Cc1ccc(-c2c(-c3nn(C)c4ncnc(N5CCC(N6CCCCC6)C5)c34)cnn2C)cc1` (stereo not given), for which the activation in test [1] was 2.39%. Further, the Potency entry in test [2], in test [3] and in test [4] was “inactive” throughout.
With `COc1cc(Nc2nc3ccccc3nc2NS(=O)(=O)c2ccc(NC(=O)c3ccc(OC)c(C)c3)cc2)cc(OC)c1`, the activation in test [1] was -18.6%. Also, the Potency entry in test [2], in test [3] and in test [4] was “inactive” in each case.
As to `C[C@H](Oc1cc(-c2cnn(C3CCNCC3)c2)cnc1N)c1c(Cl)ccc(F)c1Cl`, in test [1], the activation was 14.8%. Also, the Potency entry in test [2], in test [3] and in test [4] was “inactive” each time.
In the case of `CC(=O)NC[C@H]1CN(c2ccc(N3CCSCC3)c(F)c2)C(=O)O1`, the activation in test [1] is 0%. The Potency result in test [2], in test [3] and in test [4] was “inactive” each time.
`Fc1ccc(-c2cncc(CN3CCN(c4cccc5c4OCCO5)CC3)c2)cc1`: the activation in test [1] was -10%. Moreover, the Potency result in test [2], in test [3] and in test [4] was “inactive” in each case.
Turning to `COc1ccc2c(c1O[C@H]1CCNC1)CCC2`, in test [1], the activation was -0.955%. For the same compound, the Potency result in test [2], in test [3] and in test [4] was “inactive” in each case.
As to `COc1cc(-c2cn(C3CCc4c(F)cccc4N(CC(F)(F)F)C3=O)nn2)ccc1-n1cnc(C)c1` (stereo not given), in test [1], the activation is 6.68%. Further, the Potency entry in test [2], in test [3] and in test [4] was “inactive” throughout.
With `O=C(COc1ccc2ccccc2c1Br)Nc1cccnc1`, in test [1], the activation is -15.8%. Moreover, the Potency result in test [2], in test [3] and in test [4] was “inactive” throughout.
In the case of `COc1ccc(-c2nc(-c3ccc(-c4cccc(Cl)c4)o3)[nH]c2-c2ccc(OC)cc2)cc1`, the activation in test [1] is -3.82%. Further, the Potency result in test [2], in test [3] and in test [4] was “inactive” in each case.
As to `O=C(O)CC1CCC(c2ccc(-c3ccc4nc(C(=O)NCc5ccc(OC(F)(F)F)cc5)cn4c3)cc2)CC1` (stereo not given), the activation in test [1] is 9.07%. Besides, the Potency result in test [2], in test [3] and in test [4] was “inactive” each time.
As to `Oc1ccc([C@H]2COc3cc(O)ccc3C2)cc1`, the activation in test [1] is -10.5%. Further, the Potency entry in test [2], in test [3] and in test [4] was “inactive” throughout.
For `Oc1ccccc1-c1cc(-c2ccccc2F)[nH]n1`, the activation in test [1] was -12.9%. Also, the Potency result in test [2], in test [3] and in test [4] was “inactive” each time.
`O=C(N[C@H](Cc1ccccc1)C(=O)O)c1sc2cc(F)ccc2c1Cl`: in test [1], the activation is -9.55%. In addition, the Potency entry in test [2], in test [3] and in test [4] was “inactive” throughout.
Turning to `Cc1cccc2c1CC[C@H](CN1CCC(c3c(Cl)cccc3Cl)CC1)C[C@@H]2O`, the activation in test [1] is 11.9% and -7.16%. Moreover, the Potency entry in test [2], in test [3] and in test [4] was “inactive” each time.
For the compound `COc1ccncc1C(=O)NC(=O)Nc1ccc(-c2ccccc2)c(C(F)(F)F)c1`, the activation in test [1] was -0.477%. Besides, the Potency entry in test [2], in test [3] and in test [4] was “inactive” throughout.
On to `COc1cc(Nc2nc3c(s2)CCCC3c2ccccc2)ccc1-n1cnc(C)c1` (stereo not given), for which the activation in test [1] is -18.6%. Besides, the activity change, negative = inhibition was 1.32% [at 11.2 µM] in test [2], 6.59% [at 20.1 µM] in test [3] and 0.24% [at 11.2 µM] in test [4].
On to `CN1CCC(c2c[nH]c3ccc(NC(=O)c4ccc(F)cc4)cc23)CC1`, for which the activation in test [1] was -11%. Also, the Potency result in test [2], in test [3] and in test [4] was “inactive” throughout.
